Most compounds without a hit are left out; they make up all but 4.6% or so of the library.
DAX1 inh-1: DAX1 (NR0B1) inhibitors on StAR promoter, primary screen, cell-based, luminescence, SF-1 (NR5A1), full-length DAX-1 | HEK293T StAR-luciferase reporter, SF-1/DAX-1 repression relief | inhibition, % at 6.8 µM | actives 1.1% (n = 370,000) | AID 652010, 2013;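 active = inhibition above the mean over all tested compounds plus 3 SD, cut at about 3.6% in these data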;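 note: 0% = DAX-1 cells with DMSO and 100% = cells lacking DAX-1 with DMSO; higher inhibition means more luminescence from relief of DAX-1 repression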
DAX1 inh-2: DAX1 (NR0B1) inhibitors, primary screen, cell-based, HEK293, Gal4-DAX1, luciferase luminescence; HEK293 Gal4-DAX1 luciferase reporter; inhibition, % at 6.75 µM; actives 0.99% (n = 340,000);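 active = inhibition above the mean over all tested compounds plus 3 SD, cut at about 4.2% in these data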;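 note: 0% = DAX1-transfected cells with DMSO and 100% = empty-vector control cells with DMSO; inhibition shows as a rise in luminescence from relieved DAX1 repression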
hgDAF-12 ag: H. glycines DAF-12 receptor agonists, primary screen, cell-based, luminescence, HEK293, GAL4 fusion, UAS-luciferase; Nuclear hormone receptor DAF-12 (Heterodera glycines), GAL4 fusion; HEK293 GAL4-hgDAF12 UAS-luciferase reporter, agonist luminescence; normalized to butyrate control; activation, % at 6.8 µM; actives 1.8% (n = 370,000);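 active = activation above a cutoff set at the mean of all screened compounds plus 3 SD, cut at about 10% in these data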;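 note: 0% = DMSO wells and 100% = sodium butyrate wells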
Wee1 degr inh: Wee1 degradation inhibitors, primary screen, cell-based, HeLa, Wee1K328M-luciferase, luminescence; actives 1.2% (n = 220,000); AID 1321, 2008; reporter increase, % at 5 µM; Wee1-like protein kinase (Homo sapiens), P30291; HeLa Luc-Wee1K328M stability; 100% = proteasome inhibitor MG132 effect;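 active = activation above the mean of all tested compounds plus 3 SD, set per screening run, cut at about 8.8% in these data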;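 note: cells exposed to compound for 20 h before luminescence read; 0% = DMSO alone and 100% = MG132 at 30 µM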
ssDAF-12 act: S. stercoralis DAF-12 nuclear receptor activators, primary screen, cell-based, luminescence, HEK293, GRIP1 co-expression, lit1-tk-luc; activation, % at 6.8 µM; actives 1% (n = 370,000); AID 652126, 2013; HEK293 ssDAF-12/GRIP1 lit1-tk-luc reporter; % of 3 µM dafachronic acid response; Nuclear hormone receptor DAF-12 (Strongyloides stercoralis);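 active = activation above the mean over all tested compounds plus 3 SD, cut at about 0.9% in these data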;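 note: 0% = DMSO-only wells and 100% = 3 µM delta7-dafachronic acid wells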
hcDAF12 agonist: H. contortus DAF-12 nuclear receptor activators, primary screen, cell-based, luminescence, HEK293, lit1-tk-luc reporter; HEK293 hcDAF-12 lit1-tk-luc reporter; 0% DMSO, 100% Δ7-dafachronic acid; activation, % at 6.8 µM; actives 1.4% (n = 370,000); AID 652067, 2013;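 active = activation above the mean of all tested compounds plus 3 SD, cut at about 5.5% in these data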;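 note: 100% = response to 3 µM Δ7-dafachronic acid high control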
Wee1 stab conf: Wee1 degradation inhibitors, confirmation, cell-based, HeLa, Wee1K328M-luciferase, luminescence, triplicate. shares compounds with Wee1 degr inh. HeLa Luc-Wee1K328M degradation; vehicle 0%, proteasome-blocked wells 100%. activation, % at 5 µM. actives 4% (n = 1,100). AID 1410, 2008; in the data active = activation above about 8.9%
DAX1 inh confirm: DAX1 (NR0B1) inhibitors relieving SF-1 repression, confirmation, cell-based, luminescence, HEK293T, full-length DAX-1, SF-1 activated StAR promoter; shares compounds with DAX1 inh-1; HEK293T StAR-promoter luciferase reporter, SF-1/DAX-1 repression; inhibition, % at 6.8 µM; actives 87% (n = 2,400);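 active = inhibition above the average of every tested compound plus 3 SD, cut at about 3.8% in these data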;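 note: 0% = DAX-1 cells with DMSO and 100% = no DAX-1 control cells with DMSO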
Target sequence (P51843 whole entry, looked up): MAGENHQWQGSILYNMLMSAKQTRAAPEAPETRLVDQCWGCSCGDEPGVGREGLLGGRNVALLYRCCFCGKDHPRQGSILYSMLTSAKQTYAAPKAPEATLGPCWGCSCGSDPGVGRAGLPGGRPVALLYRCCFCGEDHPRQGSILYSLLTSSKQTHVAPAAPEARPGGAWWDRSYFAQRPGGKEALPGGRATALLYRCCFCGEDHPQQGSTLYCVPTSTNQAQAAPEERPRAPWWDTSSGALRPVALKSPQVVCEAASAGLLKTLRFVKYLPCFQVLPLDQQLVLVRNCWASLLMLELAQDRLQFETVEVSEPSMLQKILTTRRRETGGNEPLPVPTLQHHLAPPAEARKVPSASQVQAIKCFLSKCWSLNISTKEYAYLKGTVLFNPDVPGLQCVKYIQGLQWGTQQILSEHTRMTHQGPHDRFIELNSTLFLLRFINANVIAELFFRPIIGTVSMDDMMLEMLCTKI
SF1 AF2mut Luc: StAR reporter signal changes without DAX1, counter-screen for DAX1 inhibitor project, cell-based, luminescence, AF-2 mutant SF-1, transactivation | inhibition, % at 6.8 µM | HEK293 StAR-luciferase, SF-1 AF2 mutant | actives 78% (n = 2,400) | shares compounds with DAX1 inh-1;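 active = inhibition above the mean of all tested compounds plus 3 SD, cut at about 3% in these data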;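 note: 0% = DAX-1 transfected cells with DMSO and 100% = cells without DAX-1 with DMSO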
LXR ag: LXR agonists, Gal4 luciferase reporter, confirmation, counter-screen for hcDAF-12 agonist project, cell-based, luminescence, HEK293, H. contortus campaign | activation, % at 6.8 µM | AID 743027, 2013 | HEK293 Gal4-LXR tk-luc reporter, 24 h; normalized: DMSO 0%, positive control 100% | shares compounds with hcDAF12 agonist | 3,400 tested, under 10 active;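 active = mean percent activation of the reporter above a cutoff set as the average over tested compounds plus their standard deviation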
hcDAF12 conf: H. contortus DAF-12 receptor agonists, confirmation, cell-based, luminescence, HEK293, lit1-tk-luc, triplicate; shares compounds with hcDAF12 agonist; HEK293 hcDAF-12 lit1-tk-luc reporter; % of Δ7-dafachronic acid response; activation, % at 6.8 µM; actives 61% (n = 3,400); AID 743032, 2013;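 active = mean activation across triplicate tests above the threshold derived from the earlier primary screen, cut at about 5.5% in these data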;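 note: 0% = DMSO only wells and 100% = 3 µM Δ7-dafachronic acid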
Numbers without * were called inactive; . = no result shown.

SMILES	DAX1 inh-1	DAX1 inh-2	hgDAF-12 ag	Wee1 degr inh	ssDAF-12 act	hcDAF12 agonist	Wee1 stab conf	DAX1 inh confirm	SF1 AF2mut Luc	LXR ag	hcDAF12 conf
Cc1cccc(NC(=O)c2cnc3sccn3c2=O)c1	6.5*	4	13*	24*	0.9*	6.9*	-1	12*	4.4*	2	13*
Cc1ccc2nc(-c3ccc(NC(=O)COC(=O)c4cncc(Br)c4)cc3)sc2c1	5.7*	3	13*	15*	1.6*	9.5*	-3	17*	7.5*	2	12*
CCOC(=O)c1cn[nH]c1NC(=S)Nc1ccc(OC)cc1	2	-2	9	12*	0	8.0*	-6	.	.	1	9.3*
CN(C(=O)c1ccccc1)c1nc2ccccc2s1	2	0	13*	13*	0	6.8*	-2	.	.	1	6.2*
Cc1ccc2nc(NC(=O)CSc3nc(=O)n(CCN(C)C)c4c3CCCC4)sc2c1	0	1	0	.	0	0	.	.	.	.	.
CC(C)CC1c2[nH]c3ccccc3c2CCN1C(=O)c1cnccn1 (configuration not stated)	1	.	5	19*	0.9*	9.6*	1	.	.	1	12*
Cc1c(C(=O)N2CCc3ccccc32)oc2ccccc12	4.4*	3	19*	11*	4.6*	14*	0	.	.	1	18*
CCOc1ccc(OCC)c(S(=O)(=O)n2cnc(C)c2)c1	0	1	1	.	-1	-1	.	.	.	.	.
Cc1ccnc(N/N=C/c2ccccc2)n1	4.6*	1	13*	17*	0	17*	3	11*	6.3*	1	3
CC(C)(C)c1ccc(-c2csc(N3CCC(C(N)=O)CC3)n2)cc1	.	.	0	.	-2	-3	.	.	.	.	.
CN(CCC#N)C(=O)COC(=O)c1c2c(nc3ccccc13)/C(=C\c1ccco1)CC2	-1	0	-3	.	-1	-2	.	.	.	.	.
CCOC(=O)c1cccc(N2C(=O)C3C4C=CC(CC4)C3C2=O)c1 (configuration not stated)	0	0	1	.	0	1	.	.	.	.	.

Screening results as filed in PubChem.
